From PubChem BioAssay AID651640 (Broad Institute, 2012)
In all, about 350,000 compounds went through this assay and about 6,000 (1.7%) were called active. Inconclusive results (about 5%) are left out. The full list was thinned out, with actives kept by preference. A number with no mark means an inactive call. Rule as the data show it: active = CPE inhibition above about 20% (passing the limit was not always enough); inconclusive = no clear call, values can overlap the other calls; tested in BHK-21 cells.

Assay: protection of cells from dengue 2 killing – plate reader, single concentration, primary screen (AID 651640);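 also: 0% = median of neutral control wells and 100% = median of positive control wells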
Details: DENV2-infected cells, cytopathic effect rescue, at 9.99 µM, stronger effect = higher value

SMILES	CPE inhibition
C[C@H](CO)N1C[C@H](C)[C@H](CN(C)CC2CCCCC2)Oc2ccc(NC(=O)C3CCCCC3)cc2C1=O	0.912%
C[C@@H]1CN([C@@H](C)CO)C(=O)c2cc(NC(=O)Nc3cccc4ccccc34)ccc2O[C@@H]1CN(C)C(=O)NC1CCCCC1	-3.76%
CCCC#Cc1ccc([C@@H]2[C@H](CO)N3CCCCN(S(=O)(=O)c4ccccc4F)C[C@@H]23)cc1	-29.1%
N#Cc1cccc(-c2ccc([C@H]3[C@@H](CO)N4CCCCN(C(=O)Nc5ccccc5)C[C@H]34)cc2)c1	-9.56%
C[C@H](O)C#Cc1ccc2c(c1)O[C@H](CN(C)Cc1cccnc1)[C@H](C)CN([C@H](C)CO)S2(=O)=O	9.35%
C/C=C/c1cnc2c(c1)C(=O)N([C@@H](C)CO)C[C@@H](C)[C@H](CN(C)C(=O)c1cnccn1)O2	-1.7%
S=C(Nc1ccc(Cl)cc1Cl)N1CCCC1	-8.93%
C[C@@H]1CCCCO[C@H](CN(C)C(=O)NC2CCCCC2)[C@H](C)CN([C@H](C)CO)C(=O)c2cc(NC(=O)Nc3ccc(F)cc3)ccc2O1	-5.97%
CCOC(=O)c1c(NC(=O)Cn2nc(C(F)(F)F)cc2C)sc2c1CCC2	-2.63%
C[C@@H]1CCCCO[C@@H](CN(C)C(=O)Nc2ccc(F)cc2)[C@H](C)CN([C@@H](C)CO)C(=O)c2cc(NS(=O)(=O)c3ccccc3)ccc2O1	-1.25%
COc1ccc(C#Cc2cnc3c(c2)C(=O)N([C@@H](C)CO)C[C@H](C)[C@@H](CN(C)C(C)=O)O3)cc1	2.83%
O=C(C[C@H]1CC[C@@H]2[C@H](COC[C@@H](O)CN2C(=O)Nc2cccc(F)c2)O1)NCc1ccccc1F	0.633%
C[C@H](NC(=O)C[C@H]1CC[C@H]2[C@@H](COC[C@H](O)CN2C(=O)Nc2cc(Cl)cc(Cl)c2)O1)c1ccccc1	-1.1%
CCCC#Cc1ccc([C@@H]2[C@@H](C#N)N(C(=O)C3CCC3)[C@H]2CO)cc1	-3.76%
C[C@H]1CN([C@@H](C)CO)C(=O)c2cccc(NC(=O)Nc3ccccc3)c2O[C@@H]1CN(C)S(=O)(=O)c1ccc(F)cc1	13.7%
CO[C@@H]1CN(C)C(=O)c2ccc(NC(=O)NC(C)C)cc2OC[C@@H](C)N(C(=O)NC(C)C)C[C@H]1C	9.11%
O=C(Cc1ccncc1)N[C@@H]1CC[C@H](CCn2cc(-c3ccccc3F)nn2)O[C@H]1CO	2.31%
CO[C@@H]1CN(C)C(=O)c2ccc(NS(=O)(=O)c3ccc(Cl)cc3)cc2OC[C@H](C)N(C(=O)NC(C)C)C[C@H]1C	9.25%
CCN(CC)S(=O)(=O)c1ccc(C)c(NC(=O)COc2ccc(Br)cc2Cl)c1	52.1% (active)
C[C@@H]1CN([C@@H](C)CO)C(=O)Cc2cc(NC(=O)CCCCCC(=O)Nc3ccccc3N)ccc2O[C@H]1CN(C)Cc1ccc(Cl)c(Cl)c1	35.5% (active)
CO[C@@H]1CN(C)C(=O)c2ccc(NS(=O)(=O)c3c(C)noc3C)cc2OC[C@H](C)NC[C@@H]1C	-11.3%
CCN(CC(=O)NCc1cccs1)C(=O)/C=C/c1ccc(C)cc1	13.7%

SMILES	CPE inhibition
C[C@H]1CN([C@@H](C)CO)C(=O)c2cccc(NC(=O)Nc3cccc4ccccc34)c2O[C@@H]1CN(C)C(=O)NC1CCCCC1	43.8% (active)
O=C(CN1CCOCC1)N[C@@H]1CC[C@H](CCNS(=O)(=O)c2ccccc2F)O[C@H]1CO	28.5% (active)
C[C@H]1CN([C@@H](C)CO)C(=O)Cc2cc(NC(=O)Nc3cccc4ccccc34)ccc2O[C@H]1CN(C)CC1CC1	2.69%
COc1ccccc1NC(=O)N[C@H]1C=C[C@H](CC(=O)N[C@@H](C)c2ccccc2)O[C@H]1CO	4.39%
C/C=C(\C)C(=O)N1CC2(CC(c3cccc(NC(=O)CCCCC)c3)=NO2)C[C@@H]1C(N)=O (some centres undefined)	85.8% (active)
C[C@H](CO)N1C[C@H](C)[C@@H](CN(C)C(=O)Nc2ccc3c(c2)OCO3)OCCCC[C@H](C)Oc2ccc(NC(=O)Nc3ccc4c(c3)OCO4)cc2C1=O	0.76%
C[C@@H]1CCCCO[C@@H](CN(C)C(=O)CCC(F)(F)F)[C@H](C)CN([C@@H](C)CO)C(=O)c2cc(NC(=O)CCCN(C)C)ccc2O1	3.1%
C[C@@H]1CCCCO[C@@H](CN(C)C(=O)CCCN(C)C)[C@H](C)CN([C@@H](C)CO)C(=O)c2cc(NC(=O)Nc3ccccc3)ccc2O1	-0.42%
C[C@@H]1CN([C@@H](C)CO)C(=O)c2cccc(NC(=O)CCCCCC(=O)Nc3ccccc3N)c2O[C@H]1CN(C)C(=O)Nc1ccccc1	4.08%
COc1ccc(-c2sc3ccccc3c2-c2ccc(OCCN3CCOCC3)cc2)cc1	9.44%
CO[C@H]1CN(C)C(=O)c2cc(NC(=O)c3cnccn3)ccc2OC[C@H](C)N(C(=O)C2CC2)C[C@H]1C	7.36%
C[C@H]1CN([C@@H](C)CO)C(=O)c2cc(C#Cc3ccc(F)cc3)cnc2O[C@@H]1CN(C)C(=O)Nc1ccc(F)cc1	-4.85%
N#Cc1c(NC(=O)c2ccc(N3CCOCC3)c([N+](=O)[O-])c2)sc2c1CCCC2	46.3% (active)
CCOC(=O)C1CCN(Cc2c(C(=O)N3CCOCC3)nc3c(C)cccn23)CC1	115% (active)
CN(C)C(=O)c1cccc(-c2ccc3c(c2)[C@@H]2[C@@H](CCN2Cc2nccs2)[C@@H](CO)N3)c1	-14%
COc1ccc(C#Cc2ccc3c(c2)[C@H]2[C@H](CCN2Cc2nccs2)[C@@H](CO)N3)cc1	27.7% (active)
COc1ccccc1CCNC(=O)CN1C(=O)NC2(CCCC2)C1=O	-7.14%
CN(C)CC(=O)N[C@@H]1CC[C@H](CC(=O)O)O[C@H]1CO	8.44%
CCC(C(=O)NC(C)(C)C)n1c(-c2ccccc2)nc2ccccc21 (centres undefined)	-20.3%
COc1cccc(C(=O)N2C[C@@H]3[C@H](c4ccccc42)[C@H](CO)N3Cc2ccccc2F)c1	6.58%
COc1ccc(S(=O)(=O)N2C[C@@H](O)COC[C@H]3O[C@H](CC(=O)N[C@H]4CCN(Cc5ccccc5)C4)CC[C@@H]32)cc1	13.5%
O=C(Nc1cc(F)ccc1F)N1CCCCN2[C@H](C1)[C@H](c1ccc(-c3cccnc3)cc1)[C@@H]2CO	-2.73%

SMILES	CPE inhibition
C[C@@H]1CN([C@@H](C)CO)C(=O)c2cc(NC(=O)Nc3ccc(C(F)(F)F)cc3)ccc2O[C@@H](C)CCCCO[C@H]1CN(C)C(=O)CCCN(C)C	-0.11%
CCN1[C@@H]2c3ccc(C4=CCCC4)c(=O)n3C[C@@H]2[C@@H](CO)[C@@H]1C(=O)NCc1ccccn1	-1.73%
COc1ccc(S(=O)(=O)N(C)C[C@H]2Oc3ccc(NC(=O)CCC(F)(F)F)cc3CC(=O)N([C@H](C)CO)C[C@@H]2C)cc1	15.8%
COc1cccc(NC(=O)CN(C)C(=O)CSC(=S)N2CCCC2)c1	31.4% (active)
C[C@@H]1CN([C@H](C)CO)C(=O)Cc2cc(NC(=O)Nc3ccccc3)ccc2O[C@@H]1CN(C)Cc1ccc(C(F)(F)F)cc1	-6.47%
COc1ccc2c3c(n(C)c2c1)[C@@H](CO)N(C(=O)Nc1ccc(F)cc1)CC31CN(C(=O)NC(C)C)C1	-3.42%
CC(=O)N1[C@H](CN(CC2CCC2)C(=O)CN(C)C)[C@@H](c2ccccc2)[C@@H]1CO	-6.71%
C[C@H](CO)N1C[C@H](C)[C@H](CN(C)S(=O)(=O)c2cn(C)cn2)Oc2ccc(N(C)C)cc2C1=O	6.45%
C[C@H](CO)N1C[C@H](C)[C@@H](CN(C)C(=O)Nc2ccnc(N3CCOCC3)c2)OCc2ccccc2-c2c(n(C)c3ccccc23)C1=O	-11.2%
COc1ccc(C#Cc2ccc([C@@H]3[C@@H](CO)N4CCCCN(C(=O)c5ccncc5)C[C@@H]34)cc2)cc1	50.9% (active)
COc1ccc2c3c([nH]c2c1)[C@H](CO)N(Cc1nccs1)CC31CCN(Cc2ccncc2)CC1	6.23%
C[C@H](CO)N1C[C@H](C)[C@@H](CN(C)S(=O)(=O)c2cccs2)OCCCC[C@H](C)Oc2ccc(NS(=O)(=O)c3ccccc3)cc2C1=O	-5.76%
O=C(NCc1cc(C(F)(F)F)cc(C(F)(F)F)c1)C1CC(c2cccc(F)c2)=NO1 (centres undefined)	23.7% (active)
CC(C)CC#Cc1ccc([C@H]2[C@H]3CN(C(=O)c4cnccn4)CC(=O)N3[C@H]2CO)cc1	6.05%
O=C(Nc1ccccc1F)N1CCCCN2[C@H](CO)[C@@H](c3ccc(-c4cccnc4)cc3)[C@H]2C1	5.39%
C[C@H]1CN([C@@H](C)CO)C(=O)c2cc(NS(=O)(=O)c3cccs3)ccc2O[C@@H]1CN(C)C(=O)Nc1ccccc1	22.2% (active)
CC(C)(C)[S@@](=O)N1Cc2cc(C(=O)N3CCOCC3)nc(-c3cccc(-c4ccc(C#N)cc4)c3)c2[C@H]1CCO	-2.86%
COc1ccc(-c2ccccc2[C@H]2[C@@H](C#N)N(C(=O)C3CCC3)[C@@H]2CO)cc1	3.73%
O=C(C[C@H]1C[C@H]2c3cc(NC(=O)Nc4ccccc4)ccc3O[C@H]2[C@H](CO)O1)NC1CCCC1	16.7%
CC(C)NC(=O)Nc1cccc2c1O[C@H](CN(C)Cc1ccccc1)[C@H](C)CN([C@H](C)CO)C2=O	1.48%
